The values below come from PubChem BioAssay AID1259416 (Broad Institute, 2018).

Several values for one entry are separate records, joined by “and”; a condition that tells them apart may be missing. Equal entries are not always repeated. In all, about 69,000 compounds went through this assay and about 2,600 (3.8%) were called active. Only a selection was taken, and actives are over-represented in it overall. Values without a mark were called inactive. No stated cut-off is given here; in the data, active means activity change below about -70% (passing the limit was not always enough); inconclusive means no clear call, values can overlap the other calls.

The nature of the test: T. gondii growth inhibition with IFN-gamma, primary screen, cell-based (AID 1259416).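 Further: host cells are HeLa cells infected with Toxoplasma gondii.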 The conditions noted are these: Toxoplasma gondii growth in IFN-gamma-treated host cells; active compounds read low; concentration not given here.
As for `Cc1ccc(S(=O)(=O)Nc2ccc3c(c2)C(=O)N([C@@H](C)CO)C[C@@H](C)[C@H](CN(C)Cc2ccc(C(F)(F)F)cc2)O3)cc1`, the activity change, negative = inhibition is -72.9% (active).

For `C[C@@H]1CN([C@H](C)CO)C(=O)c2cccc(NC(=O)c3ccc(-c4nccs4)cc3)c2O[C@@H]1CN(C)C(=O)Nc1ccc(C(F)(F)F)cc1`, the activity change, negative = inhibition was -77.7% (active).

As to `Cc1nc(Nc2ccc(Cl)cc2)sc1C(=O)c1ccncc1`, the activity change, negative = inhibition is 0.796%. In the case of `Cc1oc(-c2ccc(NC(=O)c3ccc(C(C)(C)C)cc3)cc2)nc1Cn1cccn1` it was -96.9% (active). In the case of `Cn1cc(-c2ccncc2)c(-c2ccc(OCc3ccc4ccccc4n3)cc2)n1` it was -77.6% (active).

With `CCc1c2c(nc3ccc(O)cc13)-c1cc3c(c(=O)n1C2)COC(=O)[C@]3(O)CC`, the activity change, negative = inhibition is -86.3% (active).

For the molecule `N#C/C(=C\c1ccc(O)c(O)c1)C(=O)NCc1ccccc1`, the activity change, negative = inhibition was 5.59%. In the case of `COc1ccc(-c2nc(Cn3nnc(C(=O)Nc4ccccc4C)c3C)c(C)o2)c(OC)c1` it was 32.4%; in that of `Cc1cc(C(F)F)nn1CC(=O)NCCn1ncc(-c2ccncc2)c1-c1cccs1`, -65.9%; in that of `CCOc1ccc(-c2nc3c(s2)CN(S(=O)(=O)c2cccc(C)c2)CC3)cc1`, 4.52%. The value for `COc1ccc(NS(=O)(=O)c2cc3c4c(c2)CCC(=O)N4CCC3)cc1OC` was 2.51%; that for `O=C(CCc1ccco1)N1CCc2onc(-c3ccc(C(F)(F)F)cc3)c2C1` was 9.55%; that for `Cc1oc(-c2cccc(Oc3ccccc3)c2)nc1CN1[C@@H]2CC[C@H]1CNC(=O)C2` was -8.53%. On to `CC(C)(C)CC(=O)OCC(=O)[C@@]1(O)CCC2C3CCC4=CC(=O)C=C[C@]4(C)C3[C@@H](O)C[C@@]21C` (some centres not stated), for which the activity change, negative = inhibition was 6.39%.

On to `O=C(Cn1c(NCCCO)nc2ccccc21)c1ccccc1`, for which the activity change, negative = inhibition was -22.3%. For the molecule `CCc1cc(CN2CCCC2c2nc3ccc(C)cc3[nH]2)on1` (configuration not stated), the activity change, negative = inhibition is 9.45%. In the case of `COc1cc(NC(=O)Nc2cccc(CNC(=O)O[C@H]3CCOC3)c2)ccc1-c1cnco1` it was -72.9% (active); in that of `COc1ccc(-c2cc(C)cnc2-n2cnnc2)cn1`, 4.46%; in that of `CC1=CC[C@@H]2CN(C(=O)c3cc(C(C)(C)C)[nH]c(=O)n3)C[C@@H]2C1`, 5.83%. With `O=S(=O)(c1ccccc1)N1CC2CN(Cc3ccc(O)cc3)CC2C1` (configuration not stated), the activity change, negative = inhibition is -5.71%. Turning to `C[C@H](CO)N1C[C@H](C)[C@H](CN(C)Cc2ccncc2)Oc2ccc(NS(=O)(=O)c3ccc(F)cc3)cc2CC1=O`, the activity change, negative = inhibition is 33.3%.

Turning to `CN(C)C(=O)NC[C@H]1CCC[C@]2(CCN(Cc3nccs3)C2)O1`, the activity change, negative = inhibition was -40.2%.

In the case of `C[C@H](CO)N1C[C@H](C)[C@@H](CN(C)S(=O)(=O)c2ccc([N+](=O)[O-])cc2)OCc2ccccc2-c2c(n(C)c3ccccc23)C1=O`, the activity change, negative = inhibition is -73.3% (active). The value for `CC(C)CNC(=O)c1ccc2c(c1)C(c1ncn(C(C)C)n1)CN2C(=O)c1ccccc1` (configuration not stated) was -46.3%; that for `OCCn1c(-c2ccc(-c3ccn[nH]3)cc2)nc2ccccc21` was 92.2%; that for `CN(C)C(=O)N1CCc2ncnc(C3CCOC3)c2CC1` (configuration not stated) was 1.98%. In the case of `Cc1ccc(C(=O)Nc2ccc(Oc3ccc(C(C)(C)C)cc3)nc2)cc1`, the activity change, negative = inhibition is -31.5%. Take `COC(=O)c1cc(NC(=O)S(=O)(=O)c2ccccc2)cc(C(=O)OC)c1`: the activity change, negative = inhibition is 86.5%. With `Cc1ccc(C2(O)CCN(C(=O)c3noc(C)c3CO)CC2)nc1`, the activity change, negative = inhibition was -2.58%. The value for `C/C=C/c1ccccc1[C@@H]1[C@@H](CO)N(C(=O)CN2CCOCC2)[C@H]1C#N` was 18.7%; that for `O=C(NCc1ccc(F)cc1)c1c(O)c2cccnc2n(-c2cccc(F)c2)c1=O` was -108% (active); that for `COCCN1CCO[C@@H]2CN(Cc3ccccc3F)C[C@@H]2C1` was -4.47%. In the case of `O=C(Cn1ncc2c(N3CCN(c4ccccn4)CC3)ncnc21)NCc1ccc(F)c(Cl)c1` it was -16.9%; in that of `C[C@@H]1CCCCO[C@H](CN(C)C(=O)CCCN(C)C)[C@H](C)CN([C@@H](C)CO)C(=O)c2cc(NS(=O)(=O)c3ccc(Cl)cc3)ccc2O1`, -84.8% (active).

For `CCC(c1ccccn1)N(C)C1CCNCC1` (configuration not stated), the activity change, negative = inhibition is 16.8%.

As to `CN(Cc1nc(-c2ccncc2)no1)C(=O)c1cc2ccccc2s1`, the activity change, negative = inhibition was -2.68%.

Turning to `Nc1cc(N2C[C@H]3CC=CC[C@H]3C2)nc(N2CCOCC2)n1`, the activity change, negative = inhibition was 14.9%. The value for `O=C(CCn1cnnn1)NCc1cnn2ccccc12` was 1.34%; that for `CCCN1CCn2cc(C(=O)N3CCN(c4cccc(OC)c4)CC3)nc2C1` was 15%. The value for `C=CCNC(=O)c1c(O)c2cccnc2n(-c2cccc(F)c2)c1=O` was -76.4% (active); that for `CC(C)CN1C(=O)N(C2Cc3ccccc3C2)C(=O)C12CCN(Cc1nc3ccccc3n1C)CC2` was -8.38%. Turning to `CNC(=O)c1sc2ccccc2c1C1CCC(CNS(=O)(=O)c2cnn(C)c2)CC1` (configuration not stated), the activity change, negative = inhibition is -10.6%. In the case of `Cc1nc(-c2cccnc2)sc1C(=O)N(CCN(C)C)Cc1ccc2c(c1)OCO2` it was -47.1%. As for `Cc1ccc(N2CC3(CCN(C(=O)COc4ccccc4)C3)CC2=O)cc1` (configuration not stated), the activity change, negative = inhibition is -15.8%. With `CCCCc1ccc(S(N)(=O)=O)cc1`, the activity change, negative = inhibition is -51.9%. The value for `COc1ccc(OCC(=O)N2CCC3(CC2)Nc2ccc(Cl)cc2-n2cccc23)cc1` was 25.9%; that for `Cc1ccc2oc(=O)n(CCC(=O)N3[C@@H]4CC[C@H]3CNC(=O)C4)c2c1` was -11.3%. For `Cc1noc2nc(C3CCCN(C(=O)CCc4ccccc4)C3)cc(C(F)F)c12` (configuration not stated), the activity change, negative = inhibition was -93.3% (active). In the case of `CO[C@@H]1CCN(C(=O)c2ccnn2C)[C@H]2CN(CC3CC3)C[C@@H]12` it was 33.7%. The value for `N#Cc1ccccc1SCc1ccccc1` was 27%. In the case of `O=C(CNC(=O)c1ccccc1F)c1ccc(Br)cc1` it was 264%; in that of `COc1ccccc1OCc1cc(C(=O)NCCF)n[nH]1`, 35.8%; in that of `CC(C)n1cnc2c(N3CCOCC3)nc(C3CCN(Cc4cccnc4)CC3)cc21`, 1.27%. Consider `O=C(NC1CC1)c1cc2n(n1)CCN(C(=O)CCn1nnc3ccccc31)C2`, for which the activity change, negative = inhibition was -45.8%. In the case of `COc1cccc(-c2nc(C)c(-c3ccc(SCc4cccc5ccccc45)nn3)s2)c1`, the activity change, negative = inhibition was -1.38%. Regarding `CNc1ccc(Cl)cc1C(=O)NCCN(C)S(C)(=O)=O`, the activity change, negative = inhibition was -31%.

With `Cc1ccccc1NC(=O)c1ccc2ccc(N3CCN(CC4CC4)CC3)n2c1`, the activity change, negative = inhibition is 2.07%. With `CCCN(CCC)C(=O)NCCCCCCNC(=O)N(CCC)CCC`, the activity change, negative = inhibition was -0.334%. The value for `Cc1cc(N2CCN(c3nc(C)cc(C)n3)CC2)ncn1` was 3.08%.

As to `CCN(CC)Cc1cnc2n1CCN(Cc1csc(C)n1)CC2`, the activity change, negative = inhibition is 4.3%. The value for `C[C@@H]1CN([C@H](C)CO)C(=O)c2cc(NS(=O)(=O)c3ccccc3)ccc2O[C@@H](C)CCCCO[C@H]1CN(C)C(=O)C1CCCCC1` was -116% (active); that for `O=C(Nc1cccc(Cl)c1)c1c(O)c2cccnc2n(-c2ccc(F)cc2)c1=O` was 195%. With `Cc1nc(SCc2nc(C(c3ccccc3)c3ccccc3)no2)[nH]c(=O)c1C`, the activity change, negative = inhibition is -95.3% (active).

On to `O=C(CC1CCN(Cc2ccccn2)CC1)Nc1ccc(OC2CCCC2)cc1`, for which the activity change, negative = inhibition was -69.9%. For `O=C(NC1CCCCC1)c1nc(Nc2ccccc2)c2ccccc2n1`, the activity change, negative = inhibition is -55.7%. The value for `CC1CCN(c2cncnc2-n2cc(NC(=O)CC3CCCCC3)cn2)CC1` was -88.5% (active); that for `CCOC(=O)c1nc(NCCc2c[nH]c3ccc(Cl)cc23)c2c(C)noc2n1` was 46.7%. With `C/C=C/c1ccccc1[C@@H]1[C@@H](C#N)N(c2nc(CC)cs2)[C@@H]1CO`, the activity change, negative = inhibition is 1.59%. The value for `COCc1ncn2c1CN(C(=O)c1cnc(C)cn1)CCC2` was 16.2%; that for `CCc1ccc(NC(=O)c2c(O)c3cccnc3n(-c3ccccc3)c2=O)cc1` was 86%. `O=C(O)CC1CCC(c2ccc(-c3ccc(Nc4ccc(C(F)(F)F)nc4)cn3)cc2)CC1` (configuration not stated): the activity change, negative = inhibition is -61.2%. In the case of `Cc1cccc(C)c1-c1c(-c2ccccc2)ncn1CCCCN`, the activity change, negative = inhibition is -13.6%. In the case of `O=C(Cn1c(C(=O)c2ccccc2)nc2ccccc21)c1ccc(Br)cc1` it was -103% (active); in that of `CC(C)c1cc(CN(C)C(=O)c2ccc(C#CC(C)(C)O)o2)on1`, 1.77%.

For the molecule `COc1ccc(NS(=O)(=O)c2ccc(NC(=S)NC(=O)c3cccs3)cc2)nn1`, the activity change, negative = inhibition is 1.98%. Consider `Cc1nn(C)c(C)c1CCC(=O)NCc1ccccc1-n1ccnc1C`, for which the activity change, negative = inhibition is -6.3%. Regarding `CNC[C@@H]1OCCCC[C@H](C)Oc2ccc(NS(=O)(=O)c3ccc(F)cc3)cc2C(=O)N([C@@H](C)CO)C[C@@H]1C`, the activity change, negative = inhibition was 41.1%. The value for `Cc1ccc(-c2nn(C(C)(C)C)c3ncnc(N)c23)cc1` was -84% (active) and -73.5% (active).

Regarding `Cn1nnc(-c2ccc(C(=O)NC(CN3CCCCC3)c3ccccc3)cc2)n1` (configuration not stated), the activity change, negative = inhibition is -0.396%. As for `CN1C(=O)c2cc(NC(=O)c3ccc4c(c3)OCO4)ccc2OC[C@@H]2O[C@H](CC(=O)O)CC[C@H]21`, the activity change, negative = inhibition was 8.45%.

As for `Cc1cccn2cc(C(=O)NC[C@@H]3CCNC[C@H]3O)nc12`, the activity change, negative = inhibition was -3.48%.

As for `C[C@@H]1CN([C@@H](C)CO)C(=O)c2cc(NS(C)(=O)=O)ccc2O[C@@H]1CN(C)C`, the activity change, negative = inhibition was -0.62%. As to `Cc1ccsc1CN(CCCN1CCOCC1)CC1=Cc2ccccc2OC1`, the activity change, negative = inhibition was 97.9%. In the case of `CC(C)N1CCN(C(=O)c2csc(-c3ccc(N4CCCC4)nc3)n2)CC1` it was -27.3%; in that of `O=S(=O)(NCCC1=CCCCC1)c1ccc(S(=O)(=O)NC2CCCCC2)cc1`, -84.3% (active); in that of `Cc1nn(-c2ccccc2)c(C)c1-c1ccnc(NCc2cnc3ccccn23)n1`, -82.8% (active).

Regarding `CO[C@H](c1ccccc1)c1n[nH]c(Cc2ccccc2)n1`, the activity change, negative = inhibition was 0.899%.
